In the supplement of paper PMC6555819:

Tests used:
Assay in all cases: PBM binding z-score (relative to random genomic background probes); higher = stronger binding; sequences stand for … in GC…GCGATTGACAGCGTAGAATGAAGG
[1] = tested on: FXR:RXRa (NR concentration 270 nM, RXRa partner concentration 90 nM)
In short: (§1)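 Custom Agilent 4×180K protein-binding microarrays carried double-stranded probes, each with a 34-nt variable region. These regions held direct-repeat seeds, single-nucleotide variants, half-site ablations and random human genomic background sequences. Ligand-free nuclear receptor dimers were incubated on the arrays for 1 h, antibodies against each partner (one per run) detected binding, and scanned fluorescence was regression-normalized. Binding z-scores take the random background probes as reference.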

[2] = tested on: LXRa:RXRa (NR concentration 270 nM, RXRa partner concentration 90 nM)
In short: as §1

[3] = tested on: LXRa homodimer (NR concentration 270 nM)
In short: as §1

[4] = tested on: LXRb:RXRa (NR concentration 270 nM, RXRa partner concentration 90 nM)
In short: as §1

[5] = tested on: LXRb homodimer (NR concentration 270 nM)
In short: as §1

[6] = tested on: PPARa:RXRa (NR concentration 270 nM, RXRa partner concentration 90 nM)
In short: as §1

[7] = tested on: PPARg:RXRa (NR concentration 180 nM, RXRa partner concentration 90 nM)
In short: as §1

[8] = tested on: PPARg:RXRa 270nM:90nM, anti-RXR (NR concentration 270 nM, RXRa partner concentration 90 nM)
In short: as §1

[9] = tested on: PPARg:RXRa 30nM:10nM, anti-RXR (NR concentration 30 nM, RXRa partner concentration 10 nM)
In short: as §1

[10] = tested on: PPARg:RXRa 90nM:30nM, anti-RXR (NR concentration 90 nM, RXRa partner concentration 30 nM)
In short: as §1

[11] = tested on: PPARg:RXRa DBDmut IVT, anti-RXR (DBD mutation: RXRa K156A/R161A, NR concentration 270 nM, RXRa partner concentration 90 nM)
In short: as §1

[12] = tested on: PPARg:RXRa IVT, anti-PPARg (NR concentration 270 nM, RXRa partner concentration 90 nM)
In short: as §1

[13] = tested on: PPARg DBDmut:RXRa IVT, anti-PPARg (DBD mutation: PPARg1 K132A/R137A, NR concentration 270 nM, RXRa partner concentration 90 nM)
In short: as §1

[14] = tested on: PPARg DBDmut IVT, anti-PPARg (DBD mutation: PPARg1 K132A/R137A, NR concentration 270 nM)
In short: as §1

[15] = tested on: PPARg homodimer (NR concentration 180 nM)
In short: as §1

[16] = tested on: PXR:RXRa (NR concentration 270 nM, RXRa partner concentration 90 nM)
In short: as §1

[17] = tested on: PXR homodimer (NR concentration 270 nM)
In short: as §1

[18] = tested on: RARa:RXR (NR concentration 270 nM, RXRa partner concentration 90 nM)
In short: as §1

[19] = tested on: RARa homodimer (NR concentration 270 nM)
In short: as §1

[20] = tested on: RARb:RXRa (NR concentration 270 nM, RXRa partner concentration 90 nM)
In short: as §1

Sequence	PBM binding z-score [1]	PBM binding z-score [2]	PBM binding z-score [3]	PBM binding z-score [4]	PBM binding z-score [5]	PBM binding z-score [6]	PBM binding z-score [7]	PBM binding z-score [8]	PBM binding z-score [9]	PBM binding z-score [10]	PBM binding z-score [11]	PBM binding z-score [12]	PBM binding z-score [13]	PBM binding z-score [14]	PBM binding z-score [15]	PBM binding z-score [16]	PBM binding z-score [17]	PBM binding z-score [18]	PBM binding z-score [19]	PBM binding z-score [20]
TCTATTATTTGATTAGGGCAACCGAAACAGCGGA	0.94	0.738	1.29	1.08	1.33	1.34	0.291	2.43	4.02	3.25	2.19	1.39	2.04	2.12	2.2	0.756	2.04	1.17	3.39	0.93
CCTAGCACGCCAATCTGGGTCACTCAAGGCTTGA	0.513	0.503	-0.0137	0.788	-0.333	2.88	1.61	2.16	-0.246	1.13	3.75	4.76	-0.107	-0.39	0.751	0.751	-0.246	1.13	0.0845	1.06
TTACCAAGTTGAGCTGAGGTCGTTGATCCAACTC	0.614	0.638	-0.367	0.536	-0.873	1.03	-0.512	0.423	0.243	-0.0903	-0.673	0.221	-0.252	-0.114	-0.328	3.88	0.614	1.76	-0.601	0.659
